Compound activity (PubChem)
Shown are actives, neighbours in structure and some others; about 6.9% of the full set was active somewhere.
VDR inh: inhibitors of human vitamin D receptor | P11473 | VDR-SRC2-3 peptide fluorescence polarization, 2 h | Potency, µM, inactives show max response, negative = inhibition, hits mostly inhibitors | 400,000 compounds, 0.93% hits | AID 504847; also: % is scaled to controls: 0 for no effect and ±100 for the full control effect
Target sequence (P11473 whole entry, looked up): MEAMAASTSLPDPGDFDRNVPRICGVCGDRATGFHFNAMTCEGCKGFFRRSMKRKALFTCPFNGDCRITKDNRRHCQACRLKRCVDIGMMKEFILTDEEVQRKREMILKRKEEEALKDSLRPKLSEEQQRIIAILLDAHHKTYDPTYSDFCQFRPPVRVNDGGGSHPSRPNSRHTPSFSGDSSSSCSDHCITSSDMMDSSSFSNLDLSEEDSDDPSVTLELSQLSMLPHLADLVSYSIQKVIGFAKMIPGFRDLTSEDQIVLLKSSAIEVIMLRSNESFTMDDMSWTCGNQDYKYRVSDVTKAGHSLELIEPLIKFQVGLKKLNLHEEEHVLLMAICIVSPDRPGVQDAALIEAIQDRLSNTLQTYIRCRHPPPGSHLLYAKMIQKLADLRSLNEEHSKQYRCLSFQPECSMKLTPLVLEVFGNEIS
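Fluorescence polarization assay of small-molecule disruption of VDR binding to coregulator peptide SRC2-3. Compounds and controls pin-transferred, then read after 2 h incubation at ambient room temperature.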
PLK1 PBD block: inhibitors of human PLK1 polo-box domain binding; P53350; Plk1 PBD binding of FITC phosphopeptide, fluorescence polarization; Potency, µM, for the others: max response, negative = inhibition, usual class: inhibitors; 360,000 compounds, 2.8% hits; also: series mostly up to about 57 µM; % is scaled to controls: 0 for no effect and ±100 for the full control effect; nearly all actives have a fitted effect of over 65% in size
L3MBTL1 inh: blocks human L3MBTL1. Potency, µM (top dose mostly 57.1 µM), inactives show at the highest dose activity, negative = inhibition, most hits filed as inhibitors. 230,000 compounds, 0.66% hits. AlphaScreen L3MBTL1–H3K9me1 peptide binding; also: % is scaled to controls: 0 for no effect and ±100 for the full control effect; nearly all actives have a fitted effect of over 60% in size
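AlphaScreen proximity signal between nickel-chelate acceptor and streptavidin donor beads (final 10 ug/mL) reports binding of 50 nM L3MBTL1 to 75 nM biotin-H3 K9me1 peptide; complex incubated with compounds 30 min at room temperature; cefsulodin titration as control.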
JMJD2A Tudor inh: blocks the human JMJD2A Tudor domain | O75164 | AlphaScreen JMJD2A-Tudor / H3K4me3 peptide binding | Potency, µM (series often up to 114 µM), without a hit: at the highest dose activity change, negative = inhibition, usual class: inhibitors | 390,000 compounds, 4.4% hits | AID 504339; also: % is scaled to controls: 0 for no effect and ±100 for the full control effect; nearly all actives have a fitted effect of over 50% in size
BAZ2B inh: blocks human BAZ2B | Q9UIF8 | AlphaScreen BAZ2B-H3K14Ac peptide displacement | Potency, µM (series often up to 114 µM), for inactives: at the highest dose activity change, negative = inhibition, hits mostly inhibitors | 360,000 compounds, 4.4% hits | AID 504333; also: % is scaled to controls: 0 for no effect and ±100 for the full control effect; nearly all actives have a fitted effect of over 60% in size
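Inhibition is scored as reduced AlphaScreen emission. The BAZ2B/b-H3(5-23)K14Ac complex (50 nM each) in PBS pH 7.4, 0.01% Tween-20 meets compound (up to 110 uM) for 30 min at RT before bead addition.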
HP1b binding inh: HP1-beta chromodomain-methylated histone interaction inhibition; 390,000 compounds, 0.56% hits; P83916; AlphaScreen HP1-beta / biotin-H3K9me3 peptide binding; Potency, µM (top dose mostly 114 µM), inactives show top-dose activity change, negative = inhibition, usual class: inhibitors; AID 540317; also: nearly all actives have a fitted effect of over 70% in size
Target sequence (P83916 whole entry, looked up): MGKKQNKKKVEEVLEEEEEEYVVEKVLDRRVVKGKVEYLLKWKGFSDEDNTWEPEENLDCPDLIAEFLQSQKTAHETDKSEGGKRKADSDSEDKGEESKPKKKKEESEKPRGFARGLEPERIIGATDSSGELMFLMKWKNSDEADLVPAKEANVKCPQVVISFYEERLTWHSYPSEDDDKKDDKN
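Compound inhibition of the preformed complex between 50 nM HP1-beta and 50 nM biotinylated H3K9me3 peptide was read by AlphaScreen. Buffer was PBS pH 7.4 with 0.01% Tween-20. Incubations ran 30 min at room temperature, with 10 ug/mL donor/acceptor beads.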
* hit, by the source's call; ? = inconclusive; . = no result shown; ! = not active in a repeat; [ ] = dose if it differs, or a comment. Calls follow the shape of the dose curve; as a rule, active = well fitted curve in the direction sought with a large enough effect; inconclusive = small, poorly fitted or top-dose-only effect, or another doubt; inactive = no such curve, though single readings can be large; an effect the other way counts as inactive or inconclusive. Potency is read from the fitted curve at half-maximal effect.

SMILES	VDR inh	PLK1 PBD block	L3MBTL1 inh	JMJD2A Tudor inh	BAZ2B inh	HP1b binding inh
CCCCN(C)C(=O)c1ccc2c(=O)n3nc(Nc4cc(C)ccc4C)sc3nc2c1	3.7%	.	.	-29.0%	-13.0%	-1.7%
CS(=O)(=O)N(Cc1nnc(-c2cccs2)o1)c1ccc(Cl)cc1F	-21.5%	11.9µM*	0.0%	-11.5%[11.4 µM]	-14.7%	-19.1%
Cc1cc2cc(C(c3nnnn3Cc3ccco3)N3CCc4ccccc4C3)c(=O)[nH]c2cc1C (stereo not drawn)	3.5%	-22.5%	.	-35.2%	44.7µM*	11.9%
Cc1ccc(NC(=O)CSc2nnc(-c3cc(C)[nH]n3)n2N)c(C)c1	-13.2%	-19.8%	.	-5.3%	18.6%	50.3%
CSc1ccc(CNC(=O)CCn2ccc3cc(S(=O)(=O)N4CCC(C)CC4)ccc32)cc1	0.4%	.	.	-4.8%	-23.4%	24.4%
CCCC12CN3CC(CCC)(CN(C1)C3c1c(C)[nH]c(=O)[nH]c1=O)C2=O (stereo not drawn)	7.6%	.	.	-9.4%	-24.3%	54.0%
Cc1cccc(C)c1-n1cccc1/C=C1/C(=N)N2C(=NC1=O)SN=C2S(C)(=O)=O	?	21.2µM*	.	-23.5%	-28.2%	7.8%
CCCCN(C)CC(O)Cn1cc(/C=C/C(=O)c2ccc(OC)c(OC)c2)c2ccccc21 (stereo not drawn)	14.9%	.	.	?	?	19.3%
Cc1cc(OCC(=O)Nc2ncn[nH]2)ccc1Cl	?	-11.9%	-22.0%	?	44.7µM*	43.2%
Cc1ccccc1CN1[C@@H](CC2CCCCC2)COCCS1(=O)=O	?	26.7µM*	6.5%	?	0.8%	33.2%
N#Cc1ccc(OCCN2CCc3ccccc3C2)cc1	5.6%	2.4%	.	25.1µM*	.	?
N#CCCn1c(=O)c(-c2ccc(F)cc2)nc2cnc(Oc3ccccc3)nc21	-2.7%	.	.	.	.	.
Oc1cccc(-c2nc(-c3cccs3)c(-c3cccs3)[nH]2)c1	0.9%	.	.	?	39.8µM*	-1.8%
CCOc1ccc(NC(=O)CN2CCN(C3CCCCC3)C(=O)C2=O)cc1	12.8%	.	.	-19.2%	-5.6%	-0.4%
C=CCN(CC=C)S(=O)(=O)c1ccc(NC(=S)NC(=O)C2CC2)cc1	38.2%	-26.4%	.	-19.7%	-10.3%	25.5%
Oc1ccc(Nc2ccc3ccccc3c2)cc1	?	?	.	39.8µM*	.	?
CCCCN1C(=O)NC2NC(=O)NC21 (stereo not drawn)	-1.3%	-4.3%	-15.2%	?	20µM*	-50.8%
N[C@@H](Cc1ccc(O)c(O)c1)C(=O)O	-3.8%	-7.7%	.	39.8µM*	.	20µM*
O=C(CSc1nnc2[nH]c(=O)cc(-c3ccccc3)n12)Nc1ccc(OC(F)(F)F)cc1	-0.6%	.	.	-27.6%	3.9%	58.1%
COc1ccc(Cc2nc(C(=O)Nc3ccccc3)cs2)cc1	-4.8%	-9.7%	.	67.8%	29.8%	77.5%
CCSC1=C(C#N)C2(CCCC2)C(C#N)=C(N)N1	-27.6%	2.99µM*	-8.7%	?	-3.3%	-14.3%
Cc1cc(C(=O)CSc2nnnn2C)c(C)n1Cc1ccco1	7.0%	-2.2%	-23.2%	?	70.8µM*	10.8%
COc1cc(/C=C/C(=O)OCC(=O)c2ccc3c(c2)NC(=O)CO3)ccc1OC(F)F	?	18.9µM*	18.1%	?	32.7%	-15.2%[57 µM]
O=c1c2sc3ccccc3c2n(Cc2ccccc2F)c(=O)n1-c1ccccc1Cl	-1.9%	.	.	-13.6%	-13.2%	32.4%
Nc1n[nH]c(N)c1N=Nc1ccc(Cl)cc1Cl	4.0%	-4.2%	-16.6%	31.6µM*	31.6µM*	-11.5%
SMILES	VDR inh	PLK1 PBD block	L3MBTL1 inh	JMJD2A Tudor inh	BAZ2B inh	HP1b binding inh
COc1ccc(NC(=O)c2cc3ccccc3o2)c(OC)c1	21.9%	.	.	-1.0%	8.1%	41.9%
CCc1nn(CC(=O)NCc2ccc(OC)cc2OC)c(=O)c2cc3c(OC)cccc3n12	3.9%	.	.	-16.0%	-0.7%	21.2%
CCC(CC)C(=O)Nc1nnc(S(=O)(=O)N2c3ccccc3CC2C)s1 (stereo not drawn)	-5.9%	-1.7%	5.3%	50.1µM*!	25.1µM*!	42.0%
COc1ccc2[nH]cc(CCNc3cc(-c4cccc(C#N)c4)ncn3)c2c1	-18.8%	.	.	.	.	.
CCC(=O)Nc1ccc(C(=O)OCc2ccccc2)cc1	15.2%	-0.3%	-2.5%	-7.7%	-1.3%	59.2%
COc1ccc(N(CC(=O)NCc2cccs2)S(=O)(=O)c2ccc(C(C)=O)cc2)cc1	.	-1.9%	.	.	.	.
Cc1cccc(C(=O)Nc2cc3nn(-c4ccc(C(C)C)cc4)nc3cc2C)c1	12.2%	.	.	-3.0%	-12.3%	7.6%
Oc1ccccc1CNc1ccc2c(c1)OCCO2	11.2%	5.3%	-27.5%	-34.7%	?	3.8%
CC(OC(=O)c1cc(=O)[nH]c2ccccc12)C(=O)N1C(C)CCCC1C (stereo not drawn)	-13.3%	-0.7%	2.5%	17.8µM*	2.6%	43.9%
CC1=NN(C(N)=S)C(=O)C1N=Nc1cccc(Cl)c1C (stereo not drawn)	-6.2%	-19.4%	-6.8%	50.1µM*	44.7µM*	?
O=C(COC(=O)C1CCC(=O)N1)Nc1ccccc1Br (stereo not drawn)	22.4µM*	21.2µM*	6.7%	-30.1%[11.4 µM]	-3.1%	-5.2%
CCOC(=O)N1CCN(CCC(=O)c2ccc(OC)cc2)CC1	?	-20.3%	.	-15.0%	13.0%	44.9%
Nc1cccc2c1CN(C1CCC(=O)NC1=O)C2=O (stereo not drawn)	2.6%	.	.	.	.	.
COCC(=O)N1CCC2(CCN(Cc3nccs3)CC2)CC1	5.5%	.	.	.	.	.
COc1cc(OC)c(CN2CCCN(C)CC2)cc1Br	4.5%	-2.7%	-4.0%	1.41µM*	79.4µM*	?
CN(C)c1ccc(NC(=O)Cn2c(SCc3ccc(F)cc3)nc3cccnc32)cc1	6.0%	.	.	-29.2%	-3.4%	2.8%
O=c1c2c3c(sc2nc2n1CCCCC2)CCC3	-15.9%	-2.3%	.	-3.2%	7.7%	14.4%
C[C@@H](CC(=O)O)[C@@H](N)C(=O)O	3.9%	.	.	.	.	.
C#CCOCCOCCOCCNc1nc(N2CCN(C(=O)[C@H](CCCN=C(N)N)n3cc(C(N)[C@H](C)CC)nn3)CC2)nc(N2CCN(C(=O)[C@H](CCCN=C(N)N)n3cc(C(N)[C@@H](C)CC)nn3)CC2)n1 (stereo partly drawn)	-9.3%	-8.0%	-1.0%	79.4µM*	.	2.6%
Cc1cc(OCC(=O)Nc2cc(-c3nn4c(C)nnc4s3)ccc2C)ccc1Cl	1.1%	?	2.4%	56.2µM*	12.5%	18.1%
O=C(c1ccco1)N1CCN(Cc2ccccc2Br)CC1	-10.9%	-11.9%	.	8.91µM*	31.6µM*	?
CCc1ccc(NC(=O)c2ccccc2SC)cc1	13.8%	-9.3%	2.9%	-12.0%	-2.5%	30.4%
Cc1[nH]n(-c2ccccc2)c(=S)c1C=Nc1cccc([N+](=O)[O-])c1	22.4µM*	3.36µM*	1.2%	2.51µM*	22.4µM*	-72.1%
